# Test results: PubChem BioAssay (EPA / NIEHS)
# “And” between values parts separate entries of the source, which are not always exact repeats. Identical values can stand only once. Where a structure was tested more than once in an assay, its records may differ in their call. The source made the active and inactive calls. How the source made its calls: active means hit-call score of the fitted dose curve at least 0.9, where 1 is the maximum; inactive means score below 0.9.
# Assays:
# [1] = read-out: Interleukin 17F (IL17F), IL17F (gene 112744); assay: BSK_BT_xIL17F: BioMAP Diversity Plus: BT Assay for Interleukin 17F (IL17F) Biomarker Activity (AID 2284243); details: primary human B cells with PBMC
# How it was run: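 Measures secreted IL-17F from a human B cell plus PBMC co-culture at 24 h post-dose by Luminex xMAP, with DMSO defining baseline activity.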
# [2] = read-out: Actin alpha 1 (ACTA1), ACTA1 (gene 58); assay: BSK_MyoF_ACTA1: BioMAP Diversity Plus: MyoF Assay for Actin alpha 1 (ACTA1) Biomarker Activity (AID 2284244); details: primary human lung fibroblasts
# How it was run: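 alpha-SMA levels read by ELISA against DMSO baseline, 24 h post-dose, in primary human lung fibroblasts. Parallel cultures stained with 0.1% SRB after 10% TCA fixation (560 nm) to flag overt cytotoxicity.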
# [3] = read-out: Interleukin 2 (IL2), IL2 (gene 3558); assay: BSK_BT_xIL2: BioMAP Diversity Plus: BT Assay for Interleukin 2 (IL2) Biomarker Activity (AID 2284245); details: primary human B cells with PBMC
# How it was run: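 Secreted IL-2 was read by Luminex xMAP from B cells co-cultured with PBMC (human primary) 24 h post-dosing; activity was analysed as gain of signal relative to DMSO vehicle.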
# [4] = read-out: Basic fibroblast growth factor (bFGF), FGF2 (gene 2247); assay: BSK_MyoF_bFGF: BioMAP Diversity Plus: MyoF Assay for Basic fibroblast growth factor (bFGF) Biomarker Activity (AID 2284246); details: primary human lung fibroblasts
# How it was run: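 bFGF was measured by ELISA in primary human lung fibroblasts 24 h after chemical addition. Signal was analysed as positive-direction change relative to DMSO baseline.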
# [5] = read-out: Collagen IV, COL4A1 (gene 1282); assay: BSK_MyoF_CollagenIV: BioMAP Diversity Plus: MyoF Assay for Collagen IV Biomarker Activity (AID 2284247); details: primary human lung fibroblasts
# How it was run: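 Collagen IV quantified by ELISA in human lung fibroblast cultures 24 h after chemical treatment, with DMSO as baseline. Parallel SRB staining (0.1% SRB after TCA fixation, 560 nm) flags overt cytotoxicity.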
# [6] = read-out: Plasminogen activator inhibitor-1 (PAI1), SERPINE1 (gene 5054); assay: BSK_MyoF_PAI1: BioMAP Diversity Plus: MyoF Assay for Plasminogen activator inhibitor-1 (PAI1) Biomarker Activity (AID 2284256); details: primary human lung fibroblasts;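 on outcome: PAI-1 protein level measured by ELISA in fibroblast cultures; PAI-1 read 24 h after compound addition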
# How it was run: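 Activity reflects increased PAI-1, determined by ELISA and compared with DMSO, in human lung fibroblasts treated for 24 h.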
# Decorin, DCN (gene 1634) = assay: BSK_MyoF_Decorin: BioMAP Diversity Plus: MyoF Assay for Decorin Biomarker Activity (AID 2284265); details: primary human lung fibroblasts
# How it was run: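 Lung fibroblast cultures, 24 h chemical exposure. Decorin by ELISA, positive fitting direction, DMSO baseline.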
# [7] = BSK_MyoF_SRB: Viability Assessment in the BioMAP Diversity Plus: MyoF Assay (AID 2284267); details: primary human lung fibroblasts;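 further: total protein by SRB absorbance in parallel cultures as cytotoxicity measure; cells assessed 24 h after compound addition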
# How it was run: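 Cytotoxicity read-out: after 10% TCA fixation, parallel human lung fibroblast cultures were stained with 0.1% SRB at 24 h post-dosing and read at 560 nm; DMSO served as baseline.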
# [8] = read-out: Matrix Metallopeptidase 1 (MMP1), MMP1 (gene 4312); assay: BSK_MyoF_MMP1: BioMAP Diversity Plus: MyoF Assay for Matrix Metallopeptidase 1 (MMP1) Biomarker Activity (AID 2284268); details: primary human lung fibroblasts
# How it was run: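 MMP1 measured by ELISA 24 h after dosing primary human lung fibroblasts; cytotoxicity checked in parallel cultures by sulforhodamine B total-protein staining read at 560 nm.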
# [9] = read-out: TIMP metallopeptidase inhibitor 1 (TIMP1), TIMP1 (gene 7076); assay: BSK_MyoF_TIMP1: BioMAP Diversity Plus: MyoF Assay for TIMP metallopeptidase inhibitor 1 (TIMP1) Biomarker Activity (AID 2284269); details: primary human lung fibroblasts
# How it was run: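 Primary human lung fibroblasts, MyoF multiplex system; chemical exposure 24 h; TIMP-1 by ELISA; positive fitting direction vs DMSO control.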
# [10] = read-out: Monokine induced gamma interferon (MIG), CXCL9 (gene 4283); assay: BSK_KF3CT_MIG: BioMAP Diversity Plus: KF3CT Assay for Monokine induced gamma interferon (MIG) Biomarker Activity (AID 2284248); details: primary human keratinocytes with fibroblasts
# How it was run: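 The assay uses a co-culture of human keratinocytes and foreskin fibroblasts. Measurement occurs 24 hours after dosing, with MIG detected by ELISA and the DMSO control as baseline.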
# [11] = read-out: Collagen I, COL1A1 (gene 1277); assay: BSK_hDFCGF_CollagenI: BioMAP Diversity Plus: hDFCGF Assay for Collagen I Biomarker Activity (AID 2284250); details: primary human foreskin fibroblasts
# How it was run: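 Collagen I quantified by ELISA 24 h after chemical dosing of human dermal fibroblast primary cells, with parallel SRB staining (0.1%, TCA-fixed, 560 nm) for overt cytotoxicity.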
# [12] = read-out: Interferon-inducible T-cell alpha chemoattractant (ITAC), CXCL11 (gene 6373); assay: BSK_hDFCGF_ITAC: BioMAP Diversity Plus: hDFCGF Assay for Interferon-inducible T-cell alpha chemoattractant (ITAC) Biomarker Activity (AID 2284251); details: primary human foreskin fibroblasts
# How it was run: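 I-TAC levels were read by ELISA on human dermal foreskin fibroblast primary cultures 24 h after dosing, analysed against DMSO in the positive direction. Cytotoxicity was assessed alongside by sulforhodamine B total-protein staining.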
# [13] = read-out: Plasminogen activator inhibitor-1 (PAI1), SERPINE1 (gene 5054); assay: BSK_KF3CT_PAI1: BioMAP Diversity Plus: KF3CT Assay for Plasminogen activator inhibitor-1 (PAI1) Biomarker Activity (AID 2284252); details: primary human keratinocytes with fibroblasts
# How it was run: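 PAI-1 levels quantified by ELISA after 24 h compound exposure of primary human skin keratinocytes co-cultured with fibroblasts. Activity is the gain relative to DMSO; cytotoxicity tracked in parallel cultures via SRB staining.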
# [14] = read-out: Interleukin-8 (IL8), CXCL8 (gene 3576); assay: BSK_KF3CT_IL8: BioMAP Diversity Plus: KF3CT Assay for Interleukin-8 (IL8) Biomarker Activity (AID 2284254); details: primary human keratinocytes with fibroblasts
# How it was run: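 ELISA detection of IL-8 from a human skin co-culture, keratinocytes with foreskin fibroblasts, at 24 h following chemical exposure, with gain of signal scored against DMSO controls.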
# [15] = read-out: Intercellular Adhesion Molecule 1 (ICAM1), ICAM1 (gene 3383); assay: BSK_BE3C_ICAM1: BioMAP Diversity Plus: BE3C Assay for Intercellular Adhesion Molecule 1 (ICAM1) Biomarker Activity (AID 2284278); details: primary human bronchial epithelial cells;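 on outcome: cell-surface ICAM-1 protein level quantified by ELISA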
# How it was run: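 ICAM-1 quantified by ELISA and fitted against DMSO baseline, 24 h post-dosing in BE3C cultures of primary human lung bronchial epithelial cells. Cytotoxicity checked in parallel cultures by total protein SRB staining.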
# [16] = read-out: Interferon-inducible T-cell alpha chemoattractant (ITAC), CXCL11 (gene 6373); assay: BSK_BE3C_ITAC: BioMAP Diversity Plus: BE3C Assay for Interferon-inducible T-cell alpha chemoattractant (ITAC) Biomarker Activity (AID 2284279); details: primary human bronchial epithelial cells
# How it was run: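 Steps: dose human bronchial epithelial cells with chemical; incubate 24 h; measure I-TAC by ELISA; fit endpoint in positive direction against DMSO control. Cytotoxicity was checked in parallel cultures by SRB staining at harvest.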
# [17] = read-out: Interleukin-8 (IL8), CXCL8 (gene 3576); assay: BSK_BE3C_IL8: BioMAP Diversity Plus: BE3C Assay for Interleukin-8 (IL8) Biomarker Activity (AID 2284280); details: primary human bronchial epithelial cells
# How it was run: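 Primary human bronchial epithelial cells (BE3C system) were exposed to test chemical for 24 h, and IL-8 levels were then measured by ELISA. Activity was fitted in the positive (gain-of-signal) direction against a DMSO negative-control baseline.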
# [18] = read-out: Epidermal growth factor receptor (EGFR), EGFR (gene 1956); assay: BSK_BE3C_EGFR: BioMAP Diversity Plus: BE3C Assay for Epidermal growth factor receptor (EGFR) Biomarker Activity (AID 2284281); details: primary human bronchial epithelial cells
# How it was run: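 Human primary bronchial epithelial cells were exposed to compound for 24 h, and cell-surface EGFR was then quantified by ELISA. Activity was fitted in the positive direction against the DMSO vehicle baseline.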
structure (smiles),measurement,setting,value
C=C(C)C(=O)OCCOCCOCCOCCOC(=O)C(=C)C,outcome,[1],inactive
same,outcome,[2],inactive
same,outcome,[3],inactive
same,outcome,[4],inactive
same,outcome,[5],inactive
same,outcome,[6],inactive
same,outcome,"Decorin, DCN (gene 1634)",inactive
same,outcome,[7],inactive
same,outcome,[8],inactive
same,outcome,[9],inactive
CCC(C)c1cc([N+](=O)[O-])cc([N+](=O)[O-])c1OC(=O)OC(C)C (centres undefined),AC50,[1],33.7 µM (active)
same,AC50,[2],8.46 µM (active)
same,AC50,[3],20 µM (active)
same,AC50,[4],27.7 µM (active)
same,AC50,[5],20 µM (active)
same,AC50,[6],11.7 µM (active)
same,AC50,"Decorin, DCN (gene 1634)",24.4 µM (active)
same,AC50,[7],13.4 µM (active)
same,AC50,[8],20 µM (active)
same,AC50,[9],13.6 µM (active)
Cc1cc(CCC(=O)OCCOCCOCCOC(=O)CCc2cc(C)c(O)c(C(C)(C)C)c2)cc(C(C)(C)C)c1O,outcome,[1],inactive
same,outcome,[2],inactive
same,outcome,[3],inactive
same,outcome,[4],inactive
same,outcome,[5],inactive
same,outcome,[6],inactive
same,outcome,"Decorin, DCN (gene 1634)",inactive
same,outcome,[7],inactive
same,outcome,[8],inactive
same,outcome,[9],inactive
CC(C=O)Cc1ccc(C(C)(C)C)cc1 (centres undefined),outcome,[1],inactive
same,AC50,[2],31.6 µM (active)
same,outcome,[3],inactive
same,outcome,[4],inactive
same,outcome,[5],inactive
same,outcome,[6],inactive
same,outcome,"Decorin, DCN (gene 1634)",inactive
same,outcome,[7],inactive
same,outcome,[8],inactive
same,outcome,[9],inactive
CS(=O)(=O)c1ccc(C2=C(c3ccccc3)C(=O)OC2)cc1,outcome,[1],inactive
same,outcome,[2],inactive
same,outcome,[3],inactive
same,outcome,[4],inactive
same,outcome,[5],inactive
same,AC50,[6],0.0082 µM (active)
same,outcome,"Decorin, DCN (gene 1634)",inactive
same,outcome,[7],inactive
same,outcome,[8],inactive
same,outcome,[9],inactive
CCCCCCC(CO)CCCC (centres undefined),AC50,[10],35.5 µM (active)
same,AC50,[11],36.4 µM (active) and 30.8 µM (active)
same,AC50,[12],33.1 µM (active) and 34.8 µM (active)
same,AC50,[13],32.7 µM (active) and 31 µM (active)
same,AC50,[14],28.9 µM (active) and 32.5 µM (active)
same,AC50,[15],20 µM (active)
same,outcome,[15],inactive
same,outcome,[16],inactive
same,outcome,[17],inactive
same,outcome,[18],inactive
O=CN1CCOCC1,outcome,[10],inactive
same,outcome,[11],inactive
same,outcome,[12],inactive
same,outcome,[13],inactive
same,outcome,[14],inactive
same,outcome,[15],inactive
same,outcome,[16],inactive
same,outcome,[17],inactive
same,outcome,[18],inactive
C=C(C)[C@H]1CC=C(C)C(=O)C1,outcome,[1],inactive
same,outcome,[2],inactive
same,outcome,[3],inactive
same,outcome,[4],inactive
same,outcome,[5],inactive
same,outcome,[6],inactive
same,outcome,"Decorin, DCN (gene 1634)",inactive
same,outcome,[7],inactive
same,outcome,[8],inactive
same,outcome,[9],inactive
CCOC(=O)C(C#N)=C(c1ccccc1)c1ccccc1,outcome,[10],inactive
same,outcome,[11],inactive
same,AC50,[12],26.1 µM (active)
same,outcome,[12],inactive
same,outcome,[13],inactive
same,outcome,[14],inactive
same,outcome,[15],inactive
same,outcome,[16],inactive
same,outcome,[17],inactive
same,outcome,[18],inactive
c1ccc(Oc2ccccc2)cc1,outcome,[1],inactive
same,outcome,[2],inactive
same,outcome,[3],inactive
same,outcome,[4],inactive
same,outcome,[5],inactive
same,outcome,[6],inactive
same,outcome,"Decorin, DCN (gene 1634)",inactive
same,outcome,[7],inactive
same,outcome,[8],inactive
same,outcome,[9],inactive
CCCCCCCCCCCCCCCC(=O)OC/C=C(C)/C=C/C=C(C)/C=C/C1=C(C)CCCC1(C)C,outcome,[1],inactive
same,outcome,[2],inactive
same,outcome,[3],inactive
same,outcome,[4],inactive
same,outcome,[5],inactive
same,outcome,[6],inactive
same,outcome,"Decorin, DCN (gene 1634)",inactive
same,outcome,[7],inactive
same,outcome,[8],inactive
same,outcome,[9],inactive
